Screens deposited in PubChem by several laboratories.
CYP2C19 activ: cytochrome P450 2C19 (human) activation; AID 1025; activation factor at 5 µM; 96,000 tested, under 10 active; recombinant CYP2C19, luciferin-H EGE luminescence; active compounds read high; 0 = fully inhibited enzyme, 1 = untreated enzyme;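 active means activation factor of at least 2 at 5 µM in the primary screen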
Target sequence (P33261 whole entry, looked up): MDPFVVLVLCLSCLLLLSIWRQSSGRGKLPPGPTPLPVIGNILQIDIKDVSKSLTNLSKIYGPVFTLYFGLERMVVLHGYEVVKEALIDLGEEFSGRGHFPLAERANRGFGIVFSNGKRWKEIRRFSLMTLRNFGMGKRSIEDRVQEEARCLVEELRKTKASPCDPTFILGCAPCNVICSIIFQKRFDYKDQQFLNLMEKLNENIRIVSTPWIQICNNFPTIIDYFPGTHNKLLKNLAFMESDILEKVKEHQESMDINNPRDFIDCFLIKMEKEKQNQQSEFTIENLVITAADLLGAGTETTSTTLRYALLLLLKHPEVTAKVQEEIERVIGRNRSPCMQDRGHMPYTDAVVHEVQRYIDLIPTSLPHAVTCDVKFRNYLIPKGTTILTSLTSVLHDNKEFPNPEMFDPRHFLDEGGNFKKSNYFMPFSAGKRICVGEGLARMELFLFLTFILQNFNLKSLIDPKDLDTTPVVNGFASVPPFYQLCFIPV
CYP2C19 inh: human CYP2C19 inhibition. P33261. CYP2C19 Supersomes, luciferin-H EGE luminescence, 30 min. inhibition, % at 5 µM. actives 21% (n = 96,000). AID 778;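 active means CYP2C19 inhibition above a set limit at 5 µM in the primary screen, cut at about 50% in these data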
CYP2C9 inh: human CYP2C9 inhibition; CYP2C9 Supersomes, luciferin-H conversion, luminescence; actives 20% (n = 96,000); inhibition, % at 5 µM; P11712;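 active means blocking of liver enzyme CYP2C9 beyond about 50% at 5 µM, limit read from the data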
CYP2C9 activ: CYP2C9 (human) activation; recombinant CYP2C9, luciferin-H conversion, luminescence; active compounds read high; factor 1 = untreated enzyme, 0 = blocked; activation factor at 5 µM; actives 1.4% (n = 96,000); AID 1024;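 active means activation factor of 2 or more for CYP2C9 at a 5 µM dose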
Cav3 T inh: human Cav3.2 channel inhibition, primary screen. O95180. Cav3.2-expressing cells, Fluo-4 calcium fluorescence FDSS; active compounds read low. B-score at 10 µM. actives 4% (n = 100,000). AID 449739;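 active means single-dose well whose peak fluorescence ratio is a statistical outlier from its plate by either plate-standardised score or position-corrected B-score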
Large screens that a line does not name were inactive. Sampled rows, rich in hits. Any-hit rate of the full collection: about 27%.

Cc1ccc(C2=N/C(=C\N(C)C)C(=O)O2)cc1	none
CCOC(=O)C1CCN(C(=O)CS(=O)Cc2nc(-c3ccc(C)cc3)oc2C)CC1 (stereo not drawn)	CYP2C9 inh 67
CCCS(=O)(=O)N1CCCC(C(=O)NCCCN2CCN(c3ccc(F)cc3)CC2)C1 (stereo not drawn)	CYP2C9 activ 2.7
CCNC(=O)c1ccccc1-c1nc(-c2ccccc2Cl)no1	CYP2C9 inh 76
O=C(COc1ccc2c(c1)CCC2)N1CCc2ccccc21	none
O=C1CCCC2=C1C(c1ccncc1)c1c(nc(SCc3ccccc3Cl)[nH]c1=O)N2 (stereo not drawn)	CYP2C19 inh 85, CYP2C9 inh 95
Cc1ccc2cc(CCNC(=O)c3ccc4c(c3)OCO4)c(=O)[nH]c2c1C	CYP2C9 inh 60
COc1cc(C2C(C(C)=O)=C(O)C(=O)N2c2ccc(Br)cn2)ccc1O (stereo not drawn)	none
CCSc1nnc(NC(=O)C2CCCCC2)s1	none
O=C(c1ccc(CN2CCOCC2)cc1)N1CCN(c2cccc(Cl)c2)CC1	none
Cc1ccc(C)c(NC(=O)c2ncn[nH]2)c1	Cav3 T inh -4.2
CCn1c(=O)c2c(n3cnnc13)-c1ccccc1CC21CCCCC1	none
CC(=O)Nc1ccc(S(=O)(=O)Nc2cccc(N(C)S(C)(=O)=O)c2)cc1	none (no result: Cav3 T inh)
CC(=O)Nc1cccc(C(=O)N2CCN(Cc3ccccc3)CC2)c1	CYP2C19 inh 96.1
COc1cc(C(=O)Nc2ccc3c(c2)OCCO3)ccc1-n1cnnn1	none
CN1CCC(=O)N(CCSc2ccc(Br)cc2)CC1	none (no result: CYP2C19 activ, CYP2C19 inh, CYP2C9 inh, CYP2C9 activ)
CC(C)(C)n1nnnc1C(c1ccc(F)cc1)N(Cc1ccc(F)cc1)Cc1ccco1 (stereo not drawn)	CYP2C9 inh 65.0, Cav3 T inh -6.25
CCc1cc2c(N3CCCCC3)ncnc2s1	CYP2C19 inh 87, CYP2C9 inh 65
CO/N=C/c1ccc(N2CCN(C(=O)c3ccc(C)cc3)CC2)c([N+](=O)[O-])c1	none
O=C(CC1C(=O)N(c2ccccc2)C(=O)N1C1CCCCC1)Nc1ccccc1 (stereo not drawn)	CYP2C19 inh 52
CCCCc1ccc(NC(=O)c2c(C)noc2C)cc1	none
CCOC(=O)N=S(=O)(Oc1ccc([N+](=O)[O-])cc1)c1ccc(Cl)cc1 (stereo not drawn)	Cav3 T inh -4.18 (no result: CYP2C19 activ, CYP2C19 inh, CYP2C9 inh, CYP2C9 activ)
Cc1ccc(C)c(C(=O)CN2C(=O)CCC2=O)c1	none
CN(C)C(=O)Oc1cccc([N+](C)(C)C)c1	none (no result: CYP2C19 activ, CYP2C19 inh, CYP2C9 inh, CYP2C9 activ)
Cc1c(-c2cccs2)[n+](=O)c2c(n1[O-])CCCC2	none (no result: CYP2C19 activ, CYP2C19 inh, CYP2C9 inh, CYP2C9 activ)
CCC1SC2=NC(C)=C(C(=O)OCCOC)C(/C=C/c3ccccc3OC)N2C1=O (stereo not drawn)	CYP2C19 inh 78.0, CYP2C9 inh 91.3, Cav3 T inh -5.77
Cc1cc(C)c2nc(C(F)(F)F)nc(NCCCN3CCOCC3)c2c1	none
Cc1c(N2C(=O)CS/C2=N\N=C\c2ccc(Br)cc2)c(=O)n(-c2ccccc2)n1C	none
Cc1cc(NC(=O)c2ccc(S(=O)(=O)Nc3ccccc3)cc2)no1	CYP2C9 inh 52.0
O=C(NC(=S)Nc1nc(-c2ccc(Br)cc2)cs1)c1cccnc1	none
N#Cc1nc(Cc2cccc3ccccc23)oc1NCCCN1CCOCC1	none
N#Cc1c2n(c3c(=O)n(CC(=O)c4ccc(Br)cc4)cnc13)CCCC2	CYP2C19 inh 53
CC1CCN(c2nc3c(c(=O)[nH]c(=O)n3C)n2Cc2ccccc2Cl)CC1	Cav3 T inh -4.5 (no result: CYP2C19 activ, CYP2C19 inh, CYP2C9 inh, CYP2C9 activ)
COc1ccc(Cn2c(CCC(=O)Nc3ccc(CC#N)cc3)nc3cccnc32)cc1	none
NC(=O)CCCCC(=O)OCCCc1cccs1	none
Cc1cc(C(=O)CN2C(=O)NC3(CCCc4ccccc43)C2=O)c(C)n1Cc1ccco1 (stereo not drawn)	CYP2C9 inh 73.9
COCCCNC(=O)C(F)(F)C(F)(F)C(=O)NCCCOC	none
CC(C)NC(=O)c1onc(CSc2ccc(F)c(F)c2)c1C(=O)O	CYP2C9 inh 76
CCOC(=O)NC(NCc1ccccc1Cl)(C(F)(F)F)C(F)(F)F	CYP2C19 inh 58
CCCc1nn(C)c2c1C(c1ccncc1)C(C#N)=C(N)O2 (stereo not drawn)	CYP2C9 inh 72.4
O=C(c1cccnc1)N1CCN(Cc2ccc3c(c2)OCO3)CC1	none
c1ccc(Cn2nnnc2-c2ccco2)cc1	none
COC(C(=O)Nc1ccc(S(=O)(=O)N2CCCCC2)cc1)c1ccccc1 (stereo not drawn)	CYP2C9 inh 80 (no result: Cav3 T inh)
CN=C(Nc1cc(C)nn1-c1ccccc1)c1ccc(F)cc1	CYP2C19 inh 92
